From PubChem BioAssay AID743266 (National Center for Advancing Translational Sciences (NCATS), 2014)
Hit rate of the full screen: of about 410,000 compounds, about 310 (0.076%) were called active. Another 2% or so got no clear call; they are omitted. Shown is part of a subset that was picked to be rich in actives. A number with no mark means an inactive call. Calls follow the shape of the dose curve; as a rule, active = well fitted activation curve with a large enough effect; inconclusive = small, poorly fitted or top-dose-only effect, or another doubt; inactive = no such curve, though single readings can be large or run the other way.

These compounds were tested against Parathyroid hormone/parathyroid hormone-related peptide receptor (Homo sapiens) (UniProt Q03431) (assay: qHTS for PTHR1 Agonists: Primary Screen). Conditions: HEK293 GP2 PTHR1 cells, GloSensor cAMP luminescence, 1 h; series mostly up to 115 µM; activation: at the top concentration.
Chain of Parathyroid hormone/parathyroid hormone-related peptide receptor (Homo sapiens) (Q03431 whole entry, looked up): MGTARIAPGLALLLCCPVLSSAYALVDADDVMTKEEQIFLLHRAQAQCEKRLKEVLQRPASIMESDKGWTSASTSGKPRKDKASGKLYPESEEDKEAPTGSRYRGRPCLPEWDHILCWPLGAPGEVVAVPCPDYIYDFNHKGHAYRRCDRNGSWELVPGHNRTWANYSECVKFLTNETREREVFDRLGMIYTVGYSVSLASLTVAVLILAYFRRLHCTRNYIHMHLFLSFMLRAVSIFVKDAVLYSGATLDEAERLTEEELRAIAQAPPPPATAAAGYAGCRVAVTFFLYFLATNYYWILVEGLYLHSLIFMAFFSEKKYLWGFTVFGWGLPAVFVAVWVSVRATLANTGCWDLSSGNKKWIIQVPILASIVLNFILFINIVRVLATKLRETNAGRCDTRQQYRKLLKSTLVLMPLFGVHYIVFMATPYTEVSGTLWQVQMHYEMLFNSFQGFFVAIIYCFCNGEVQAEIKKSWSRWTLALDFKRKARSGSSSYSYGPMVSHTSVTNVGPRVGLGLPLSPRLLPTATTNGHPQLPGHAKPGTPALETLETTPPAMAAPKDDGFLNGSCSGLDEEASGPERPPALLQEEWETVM
Source text: The goal of the proposed studies is to discover new compounds that act as potent agonists on the parathyroid hormone receptor type-1 (PTHR1). The PTHR1 plays critical roles in maintaining blood calcium and phosphate levels, as well as in controlling bone remodeling. PTHR1 agonists could thus be useful for treating diseases such as hypoparathyroidism and osteoporosis. In the former disease, an agonist drug would help maintain normal blood calcium and phosphate levels under conditions of parathyroid hormone deficiency. In the latter disease, an agonist drug would stimulate new bone formation and thus reduce the risk of fracture, under conditions of bone fragility, as occurs in aging.
To that end, we performed a quantitative high-throughput screening (qHTS) of the Molecular Libraries Probe Centers Network (MLPCN) compound libraries at the NIH Chemical Genomics Center (NCGC) for the parathyroid hormone receptor type-1 (PTHR1) using a unique HEK-293-derived cell line (GP2) that expresses the PTHR1 and a glosensor cAMP reporter construct.
NIH Molecular Libraries Probe Production Centers Network [MLPCN]
NIH Chemical Genomics Center [NCGC]
Assay Submitter (PI): Thomas Gardella, Massachusetts General Hospital
4 microL are dispensed into a 1536-well micro plate to yield 3,000 cells/well. The plates are then incubated overnight, after which 4 microL of 0.5 mM of BIoTium Luciferin plus 0.5 mM IBMX are added. They are then incubated at 37 degree for one hour before 23 nL of compounds are added through pinning and then incubated at 37 degree again for another hour. After the plates are kept at room temperature for 15 min before they are read on the ViewLux to measure luminescence.
Also: nearly all actives have a fitted effect of over 55% in size.

Structure (SMILES)	outcome	activation
COc1ccc(CNc2nc(-c3ccc(Cl)cc3)cc(C(F)(F)F)n2)cc1		-35.1%
COc1cc(NC(=O)c2nc3ccccc3nc2C)cc(OC)c1OC	inactive	
CCCCN(C)CCCNC(=O)CN1N=C(c2ccc(OC)cc2)CCC1=O		13.6%
Cc1ccn2c(Nc3ccc4c(c3)OCCO4)c(-c3ccc(C)s3)nc2c1		-23.9%
Cc1ccccc1-c1nc2scc(CCNC(=O)C(=O)Nc3ccc(F)cc3F)n2n1	inactive	
Cc1ccc(C)c(N2CCN(c3ccc4cc(S(=O)(=O)N5CCC(C)CC5)ccc4n3)CC2)c1		-22%
CCOc1ccc(CNCc2c(C(=O)O)c(C)n(Cc3cccc(OC)c3)c2C)cc1OC		-21.7%
CCN(CC)C(=O)CSc1nc2cc3c(cc2c(=O)n1CCCC(=O)NCc1ccc2c(c1)OCO2)OCO3	inactive	
CC1=C(c2ccc(C)c(C)c2)S(=O)(=O)NC1=NCc1ccccc1Cl	inactive	
Fc1ccc(-n2ncc3c(Nc4ccc(Oc5ccccc5)cc4)ncnc32)cc1		-2.25%
CC1CCCN(c2csc3ccc(F)cc3c2=O)C1 (configuration not stated)		-3.67%
CCc1cccc(C)c1NS(=O)(=O)c1ccc(-c2cc(C)no2)s1	inactive	
COc1ccc(C)cc1NC(=O)C(=O)NCCc1sc(-c2cccc(C)c2)nc1C		-8.34%
Cc1cc(OCC(=O)Nc2ncn[nH]2)c(C)c(C)c1Br		-8.37%
CC1CCCN(c2cc3c(cc2F)c(=O)c(S(=O)(=O)c2cccc(Cl)c2)cn3Cc2ccccc2)C1 (configuration not stated)		-0.749%
CCOC(=O)C1CCN(c2ncnc3c2c(-c2ccccc2)cn3-c2cccc(C)c2)CC1		-9.28%
COc1ccccc1CNC(=O)CS(=O)(=O)c1cccc2nsnc12		-27.3%
CCOc1ccccc1CNC(=O)Nc1cn(CC(C)C)c(=O)c2ccccc12		5.27%
CC(C)(C)c1ccc(C(=O)NCC(c2ccco2)S(=O)(=O)c2ccc(F)cc2)cc1 (configuration not stated)		-96.9%
CCOC(=O)c1c(NC(=O)Cc2coc3ccc(CC)cc23)sc2c1CCC2	inactive	
COc1ccc(NC(=O)C2CCN(c3ccc(Sc4ccc(C)cc4)nn3)CC2)c(OC)c1		-16.3%
CCN(CC)S(=O)(=O)c1ccc2c(c1)N(CC(=O)NCC(C)c1ccccc1)C(=O)CO2 (configuration not stated)		21.9%
Cc1ccc(CCNC(=O)C2CCN(c3nnc(-n4cccc4CNc4ccc(C)cc4)s3)CC2)cc1	inactive	
CCCS(=O)(=O)N1CCC(n2c(C(F)(F)F)nc3cccnc32)CC1	inactive	

Structure (SMILES)	outcome	activation
Cc1ccc(NC(=O)CSc2nc3c(c(=O)[nH]2)CN(Cc2ccc4c(c2)OCO4)CC3)cc1C		-21.9%
CC1CCN(S(=O)(=O)c2ccc3c(c2)N(CC(=O)NCc2ccccc2Cl)C(=O)CO3)CC1	inactive	
CCOC(=O)c1c(C)[nH]c(CCC(=O)NCCCN2CCN(c3cccc(Cl)c3)CC2)c1C		-20.8%
CCCc1nn2c(=O)cc(COC(=O)c3ccc(NC(=O)COc4ccc(F)cc4)cc3)nc2s1		5.84%
CCC(=O)N1CCc2cc(S(=O)(=O)NC(Cc3ccccc3)C(=O)NCc3ccccc3)ccc21 (configuration not stated)		-37.5%
COc1ccc(CNc2nc(-c3ccc(Cl)cc3)nn2C(=O)c2ccccc2)cc1	inactive	
CCOc1ccc(N(Cc2ccccc2)C(=O)c2nc(S(C)(=O)=O)ncc2Cl)cc1	inactive	
COc1ccc(OC)c(-n2nnc(-c3nc(-c4cc(OC)c(OC)c(OC)c4)no3)c2C)c1	inactive	
O=c1c2cccnc2n(Cc2cccc(F)c2)c(=O)n1Cc1ccccc1Cl		-34.4%
COc1cccc(CNC(=O)C2CCC(CNS(=O)(=O)c3cccs3)CC2)c1 (configuration not stated)	inactive	
COc1cccc(CNC(=O)CCC(=O)N2CC3CCCN3c3ccccc32)c1 (configuration not stated)		-22.2%
O=S(=O)(NCC(c1ccco1)N1CCOCC1)c1cc(F)ccc1F (configuration not stated)		-8.69%
Cc1cc(C)cc(NC(=O)Cn2c(=O)c3ccccc3n3nncc23)c1		-0.562%
COc1cccc(CNC(=O)C2CCN(S(=O)(=O)c3ccc4c(ccn4C)c3)CC2)c1		-37.3%
CCOc1ccc(-c2cc(C)n3nc(C(=O)Nc4ccc(C)c(C)c4)cc3n2)cc1		-13.2%
COc1ccccc1C(=O)OCc1cc(=O)n2nc(-c3cccs3)sc2n1		-22.8%
Cc1ccc(Cn2c(C)c3cnn(CC(=O)NCc4ccccc4)c(=O)c3c2C)cc1		-42.3%
CSc1nn(Cc2cccc(C)c2)c(N)c1S(=O)(=O)c1ccccc1	inactive	
CCOc1ccc(C2C(C(=O)Nc3ccc(Cl)cc3)=C(C)Nc3nc(C(F)(F)F)nn32)cc1 (configuration not stated)	inactive	
COc1ccc(-c2noc(CCC(=O)N(C)c3ccccc3C)n2)cc1	inactive	
c1ccc(CSc2ncnc3c2sc2nc(N4CCOCC4)c4c(c23)CCCC4)cc1	inactive	
COc1ccccc1C(=O)NCCn1cc(SCc2ccccc2Cl)c2ccccc21		-17.1%
COc1ccc(-n2nc(C(=O)NCCc3ccc(Cl)cc3)c3c4ccccc4n(C)c3c2=O)cc1Cl	inactive	
